Measured values: the supplement of paper PMC6555819

Each sequence was assayed on PPARg DBDmut:RXRa IVT, anti-PPARg (DBD mutation: PPARg1 K132A/R137A, NR concentration 270 nM, RXRa partner concentration 90 nM) (assay: PBM binding z-score (relative to random genomic background probes); higher = stronger binding; sequences stand for … in GC…GCGATTGACAGCGTAGAATGAAGG).
Summary of the method: (§1)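 Scanned fluorescence from custom Agilent 4×180K protein-binding microarrays was regression-normalized. Binding z-scores use random background probes as reference. Ligand-free nuclear receptor dimers were incubated on the arrays for 1 h and detected with antibodies against each partner (one per run).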

Row | Sequence | PBM binding z-score
1 | TAGACTAGGTCATTCAGGGGCCAGTATAGAAAGC | 3.24
2 | TGTGCTAGGTCAGTTGGTCAGCTAACGAGCTGCC | -0.307
3 | TTACCACGGTGAAGGTCGTTGATCCCTCTGTAGA | -0.118
4 | TTACCAAGGTGAGCTGAGGTCGTTCATCCAACTC | -0.164
5 | ATCGGAAGGTCGACGAGGTGAGTATACACCGTTT | 0.22
6 | CCAGACAGGTGAAAGGTAACTTAGTCTGGTACGC | 0.0771
7 | AGTCAAAGTTCAGGGCGAGGTAACGTAAAGCACG | -0.0376
8 | TCTGGTTGGTCACGGAGGTCACACACGACGGGTA | 1.34
9 | TTACCAAGGTTAAGGTCGTTGATCCCTCTGTAGA | 0.246
10 | CCTCGGAGGACAAGAGGAGGTCAGAGCTGCCAGA | -0.899
11 | GCTTACGGGTCAAAGGATATAGCATGAATAGAAT | 1.25
12 | CGTCCAAGGTAAAAGGTCAGTGAAGAGATGACGG | -0.145
13 | CGTCCAAGGTCAGGGTCAGTGAAAGAGACTCGAA | 0.335
14 | ATCTCTAGGTAAAGTTCGGTGAAAGATCGATAGA | 1.46
15 | CAAACTAGGTCGAGGTCAAAGTCGGTTTGTGCCA | 0.51
16 | CCTAACGGGTCACGAGGTTATAGCACGACGAGCG | 1.47
17 | CAAACTAGGTCACGAAAGGCCAAAGTCGAATGAC | 5.28
18 | CGTGCAAGGTCAATGCTAGGTCAGTGAAAGCATT | 0.426
19 | CCTACTGGGCCATTCAGAGGTCATTGAGCATATG | 0.182
20 | ATACCAAGGTGATGGTGAGGTCGTTGATACTAAC | 0.793

Row | Sequence | PBM binding z-score
21 | CCTTACGGGTCACGAGGTTACAGCACGACGAGCG | 2.08
22 | GATACAGGGTCAGCTAGAGGCCAGAGTATGGAAA | 0.139
23 | TGAATGAGGTTAAAGATCAGGGACCGTGGCGTCG | 0.741
24 | CAAACTTGGTCACGAAAGGTCAAAGTCGAATGAC | 0.428
25 | GGAACGAGGGCAAAGTTGATTGCATCTGTCGACG | 0.0713
26 | CCTCGGAGGACAGAAGGTCAGAGCGGTCCGCTTT | -1.49
27 | CAGCCTCGGTCAGGGCCAGTATAGGAGGAACGTT | -1.14
28 | TCGAGTAGGTTAGTCGAGGCATTCAGCCAACATA | -0.938
29 | CGTCCAATGTCATAGGAGGTCAGTGAAGACAGAT | 0.476
30 | GCTGCTTGGTCAGGTTGGTCAGCTAACGGGTACG | -0.778
31 | GCAGACAGGTGAAGCGCAGGTAACTCAGGGTGGC | -0.748
32 | GCTAGCAGGCCATTTGGGTCCCTCAATGACGGGC | -1.53
33 | ATCTCTAGGTTACCAAGTTCAGTGAATGCCGAAC | 1.25
34 | CGTCCAAGGTCAATGCTAAGTCAGTGAAAGCATT | 0.647
35 | ATCGAAAGGTCTAGGTGAGTATAGAGAAAGGGAA | 0.807
36 | CATACAGGGTCAGCTTGGCCAGAGTAGGGACGGC | 0.91
37 | CCTACTGGGCTACGAAAGGTCATTGATTCAGTGA | -0.45
38 | ATATGTAGGTTGCATCCGGGTCATTCAGGCTATG | 1.47
39 | TAGCCTAGGTCATTCAAGGGCCAGTATAGAAAGC | 0.0741
40 | AGAATGAGGATACCAAAGATCAGGGAAACGCTTG | 0.131

What follows are sequences tested on PPARg DBDmut IVT, anti-PPARg (DBD mutation: PPARg1 K132A/R137A, NR concentration 270 nM) in the same assay as above.
Summary of the method: as §1

Row | Sequence | PBM binding z-score
41 | TAGACTAGGTCATTCAGGGGCCAGTATAGAAAGC | 2
42 | TGTGCTAGGTCAGTTGGTCAGCTAACGAGCTGCC | 0.199
43 | TTACCACGGTGAAGGTCGTTGATCCCTCTGTAGA | -0.0664
44 | TTACCAAGGTGAGCTGAGGTCGTTCATCCAACTC | -0.434
45 | ATCGGAAGGTCGACGAGGTGAGTATACACCGTTT | -0.4
46 | CCAGACAGGTGAAAGGTAACTTAGTCTGGTACGC | -0.396
47 | AGTCAAAGTTCAGGGCGAGGTAACGTAAAGCACG | 0.418
48 | TCTGGTTGGTCACGGAGGTCACACACGACGGGTA | 1.67
49 | TTACCAAGGTTAAGGTCGTTGATCCCTCTGTAGA | 0.342
50 | CCTCGGAGGACAAGAGGAGGTCAGAGCTGCCAGA | -1.36
51 | GCTTACGGGTCAAAGGATATAGCATGAATAGAAT | 1.03
52 | CGTCCAAGGTAAAAGGTCAGTGAAGAGATGACGG | 0.215
53 | CGTCCAAGGTCAGGGTCAGTGAAAGAGACTCGAA | -0.416
54 | ATCTCTAGGTAAAGTTCGGTGAAAGATCGATAGA | 1.56
55 | CAAACTAGGTCGAGGTCAAAGTCGGTTTGTGCCA | 0.375
56 | CCTAACGGGTCACGAGGTTATAGCACGACGAGCG | 0.866
57 | CAAACTAGGTCACGAAAGGCCAAAGTCGAATGAC | 3.96
58 | CGTGCAAGGTCAATGCTAGGTCAGTGAAAGCATT | -0.53
59 | CCTACTGGGCCATTCAGAGGTCATTGAGCATATG | -0.178
60 | ATACCAAGGTGATGGTGAGGTCGTTGATACTAAC | 0.597

Row | Sequence | PBM binding z-score
61 | CCTTACGGGTCACGAGGTTACAGCACGACGAGCG | 2.53
62 | GATACAGGGTCAGCTAGAGGCCAGAGTATGGAAA | 0.0351
63 | TGAATGAGGTTAAAGATCAGGGACCGTGGCGTCG | 0.491
64 | CAAACTTGGTCACGAAAGGTCAAAGTCGAATGAC | 0.593
65 | GGAACGAGGGCAAAGTTGATTGCATCTGTCGACG | -0.581
66 | CCTCGGAGGACAGAAGGTCAGAGCGGTCCGCTTT | -1.9
67 | CAGCCTCGGTCAGGGCCAGTATAGGAGGAACGTT | -2.31
68 | TCGAGTAGGTTAGTCGAGGCATTCAGCCAACATA | -0.136
69 | CGTCCAATGTCATAGGAGGTCAGTGAAGACAGAT | 0.254
70 | GCTGCTTGGTCAGGTTGGTCAGCTAACGGGTACG | -0.893
71 | GCAGACAGGTGAAGCGCAGGTAACTCAGGGTGGC | -1.21
72 | GCTAGCAGGCCATTTGGGTCCCTCAATGACGGGC | -1.41
73 | ATCTCTAGGTTACCAAGTTCAGTGAATGCCGAAC | 1.33
74 | CGTCCAAGGTCAATGCTAAGTCAGTGAAAGCATT | -0.584
75 | ATCGAAAGGTCTAGGTGAGTATAGAGAAAGGGAA | 0.731
76 | CATACAGGGTCAGCTTGGCCAGAGTAGGGACGGC | 0.462
77 | CCTACTGGGCTACGAAAGGTCATTGATTCAGTGA | 0.321
78 | ATATGTAGGTTGCATCCGGGTCATTCAGGCTATG | 0.927
79 | TAGCCTAGGTCATTCAAGGGCCAGTATAGAAAGC | 0.0632
80 | AGAATGAGGATACCAAAGATCAGGGAAACGCTTG | -0.145
